Test results from PubChem BioAssay (EPA / NIEHS).
Inconclusive results are not listed. Active and inactive are the calls of the source. The calls were made as follows, unless noted: active = hit-call score of the fitted dose curve at least 0.9, where 1 is the maximum; inconclusive = response in the unintended direction; inactive = score below 0.9.

What was measured:
[1] = read-out: Transforming Growth Factor (TGFA), TGFA (gene 7039); assay: LTEA_HepaRG_TGFA: Life Technologies and Expression Analysis (LTEA) Assay for Transforming Growth Factor (TGFA) using HepaRG (AID 2283532; active = hit-call score of the fitted dose curve at least 0.9, where 1 is the maximum; inactive = score below 0.9); settings: mRNA level, 48 h; actives raise or lower the signal
Procedure, shortened: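 Differentiated human HepaRG cells, plated 48 h then switched to serum-free induction medium, were exposed in duplicate for 48 h to 8-point half-log series from 100 uM in 0.5% DMSO. TGFA mRNA measured by qRT-PCR, normalized to ACTB/GAPDH/POLR2A, bidirectional fit versus DMSO.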

[2] = read-out: Transforming Growth Factor (TGFB1), TGFB1 (gene 7040); assay: LTEA_HepaRG_TGFB1: Life Technologies and Expression Analysis (LTEA) Assay for Transforming Growth Factor (TGFB1) Transporter using HepaRG (AID 2283533; active = hit-call score of the fitted dose curve at least 0.9, where 1 is the maximum; inactive = score below 0.9); settings: mRNA level, 48 h; actives raise or lower the signal
Procedure, shortened: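 qRT-PCR readout of TGFB1 transcript in HepaRG lysates, normalized to three housekeeping genes; gain or loss of signal fitted relative to 0.5% DMSO vehicle. Exposure: 48 h, 8-point curve from 100 uM, duplicate wells.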

[3] = read-out: TIMP1, TIMP1 (gene 7076); assay: LTEA_HepaRG_TIMP1: Life Technologies and Expression Analysis (LTEA) Assay for TIMP1 using HepaRG (AID 2283534; active = hit-call score of the fitted dose curve at least 0.9, where 1 is the maximum; inactive = score below 0.9;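 also: TaqMan qRT-PCR signal normalized to ACTB GAPDH and POLR2A housekeeping genes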); settings: mRNA level, 48 h; actives raise or lower the signal
Procedure, shortened: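 HepaRG, 48 h exposure, 8-pt half-log series from 100 uM in 0.5% DMSO, duplicates; TIMP1 transcript by Fluidigm qRT-PCR, housekeeping-normalized; bidirectional curve fit vs DMSO baseline.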

[4] = read-out: Tumor necrosis factor receptor 1 (TNFRSF1A), TNFRSF1A (gene 7132); assay: LTEA_HepaRG_TNFRSF1A: Life Technologies and Expression Analysis (LTEA) Assay for Tumor necrosis factor receptor 1 (TNFRSF1A) using HepaRG (AID 2283535; active = hit-call score of the fitted dose curve at least 0.9, where 1 is the maximum; inactive = score below 0.9); settings: mRNA level, 48 h; actives raise or lower the signal
Procedure, shortened: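 HepaRG, 48 h plating then 48 h chemical exposure, serum-free induction media; 8-pt CRC from 100 uM, half-log, 0.5% DMSO vehicle, duplicates. Readout: TaqMan qRT-PCR (Fluidigm), housekeeping-gene normalized; bidirectional fit vs DMSO.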

[5] = read-out: Thyroid Hormone Responsive (THRSP), THRSP (gene 7069); assay: LTEA_HepaRG_THRSP: Life Technologies and Expression Analysis (LTEA) Assay for Thyroid Hormone Responsive (THRSP) using HepaRG (AID 2283536; active = hit-call score of the fitted dose curve at least 0.9, where 1 is the maximum; inactive = score below 0.9); settings: mRNA level, 48 h; actives raise or lower the signal
Procedure, shortened: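 Differentiated human HepaRG cells were exposed in duplicate for 48 h in serum-free induction medium to eight concentrations (top 100 uM, half-log steps, 0.5% DMSO). Expression was quantified by TaqMan qRT-PCR, normalized to ACTB, GAPDH and POLR2A, with bidirectional fitting against DMSO.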

[6] = read-out: Cellular tumor antigen p53 (Homo sapiens) (UniProt P04637); assay: LTEA_HepaRG_TP53: Life Technologies and Expression Analysis (LTEA) Assay for Tumor Protein P53 (TP53) using HepaRG (AID 2283537; active = hit-call score of the fitted dose curve at least 0.9, where 1 is the maximum; inactive = score below 0.9); settings: mRNA level, 48 h; actives raise or lower the signal
Procedure, shortened: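 HepaRG, 48 h exposure, top 100 uM, half-log 8-point, 0.5% DMSO vehicle, duplicates. Read: TP53 mRNA by TaqMan qRT-PCR, normalised to ACTB/GAPDH/POLR2A; bidirectional fit vs DMSO.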

[7] = read-out: UDP glucuronosyltransferase (UGT1A1), UGT1A1 (gene 54658); assay: LTEA_HepaRG_UGT1A1: Life Technologies and Expression Analysis (LTEA) Assay for UDP glucuronosyltransferase (UGT1A1) using HepaRG (AID 2283538; active = hit-call score of the fitted dose curve at least 0.9, where 1 is the maximum; inactive = score below 0.9); settings: mRNA level, 48 h; actives raise or lower the signal
Procedure, shortened: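 HepaRG cells, 0.5% DMSO vehicle, 48 h exposure in serum-free induction medium to 8-point half-log series topping at 100 uM, in duplicate. UGT1A1 mRNA by Fluidigm qRT-PCR, normalized to ACTB/GAPDH/POLR2A; bidirectional fit versus DMSO.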

[8] = read-out: UDP glucuronosyltransferase (UGT1A6), UGT1A6 (gene 54578); assay: LTEA_HepaRG_UGT1A6: Life Technologies and Expression Analysis (LTEA) Assay for UDP glucuronosyltransferase (UGT1A6) using HepaRG (AID 2283539; active = hit-call score of the fitted dose curve at least 0.9, where 1 is the maximum; inactive = score below 0.9); settings: mRNA level, 48 h; actives raise or lower the signal
Procedure, shortened: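 qRT-PCR readout of UGT1A6 mRNA (normalized to ACTB/GAPDH/POLR2A) in differentiated HepaRG cells after 48 h chemical exposure; 8 concentrations, top 100 uM, half-log steps, 0.5% DMSO. Bidirectional curve fit relative to DMSO baseline.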

[9] = read-out: X-box binding protein 1 (XBP1), XBP1 (gene 7494); assay: LTEA_HepaRG_XBP1: Life Technologies and Expression Analysis (LTEA) Assay for X-box binding protein 1 (XBP1) using HepaRG (AID 2283540; active = hit-call score of the fitted dose curve at least 0.9, where 1 is the maximum; inactive = score below 0.9); settings: mRNA level, 48 h; actives raise or lower the signal
Procedure, shortened: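 HepaRG, 48 h exposure, 8-pt half-log CRC top 100 uM, 0.5% DMSO vehicle, duplicates. Readout: TaqMan qRT-PCR of XBP1 mRNA, housekeeping-normalised (ACTB/GAPDH/POLR2A); bidirectional fit vs DMSO baseline.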

[10] = LTEA_HepaRG_LDH_cytotoxicity: Cytotoxicity Assessment in the Life Technologies and Expression Analysis (LTEA) Assay (AID 2283563)
Procedure, shortened: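 HepaRG (human liver line), 48 h exposure, 8-pt half-log series from 100 uM, 0.5% DMSO vehicle, duplicates. Read-out: LDH in spent medium. Positive-direction fit vs DMSO baseline.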

[11] = TOX21_p53_BLA_p2_viability: Viability Assessment in the Tox21 HCT-116 p53 Agonism Beta-lactamase Assay, Phase 2 (AID 2283591);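 also: compound exposure lasted 16 h at 37 °C; actives lower the ATP signal meaning cytotoxicity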
Procedure, shortened: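 HCT-116 p53-bla cells (4000/well) rested 5 h at 37C, then received compounds in DMSO (217-fold dilution) for 16 h at 37C, 5% CO2. After the CCF4 read, CellTiter-Glo was added; ATP luminescence was read after 30 min at room temperature.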

[12] = target: Cellular tumor antigen p53 (Homo sapiens) (UniProt P04637); assay: TOX21_p53_BLA_p2_ratio: Tox21 HCT-116 p53 Agonism Beta-lactamase Assay, Ratio, Phase 2 (AID 2283592)
Procedure, shortened: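 In this cell-based reporter format, HCT116 cells were dosed with chemicals delivered from DMSO by 217-fold dilution and incubated 16 h at 37C. Emission at 460 and 530 nm after 2 h CCF4-AM loading provided the ratio, fitted upward versus DMSO.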

[13] = target: Cellular tumor antigen p53 (Homo sapiens) (UniProt P04637); assay: TOX21_p53_BLA_p3_ratio: Tox21 HCT-116 p53 Agonism Beta-lactamase Assay, Ratio, Phase 3 (AID 2283596)
Procedure, shortened: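 HCT116 p53-bla cells (4000/well) given compound in DMSO (217-fold dilution) after 5 h, incubated 16 h at 37C. CCF4-AM substrate 2 h at room temperature; 460/530 nm emission ratio, gain fitted against DMSO.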

[14] = TOX21_p53_BLA_p4_viability: Viability Assessment in the Tox21 HCT-116 p53 Agonism Beta-lactamase Assay, Phase 4 (AID 2283597);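 also: hits lower the luminescence signal meaning cytotoxicity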
Procedure, shortened: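 We seeded HCT116 p53 reporter cells at 4000/well and waited 5 h. We then added compounds in DMSO at a 217-fold dilution and incubated for 16 h. Viability was read as CellTiter-Glo luminescence after 30 min at RT.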

[15] = target: Cellular tumor antigen p53 (Homo sapiens) (UniProt P04637); assay: TOX21_p53_BLA_p5_ratio: Tox21 HCT-116 p53 Agonism Beta-lactamase Assay, Ratio, Phase 5 (AID 2283599)
Procedure, shortened: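 HCT-116 cells carrying a p53-inducible beta-lactamase reporter were seeded at 4000 cells/well and dosed after 5 h with compound in DMSO (217-fold dilution). After 16 h at 37C, CCF4-AM substrate was added for 2 h, and the 460/530 nm emission ratio was scored as gain-of-signal versus DMSO.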

[16] = TOX21_p53_BLA_p5_viability: Viability Assessment in the Tox21 HCT-116 p53 Agonism Beta-lactamase Assay, Phase 5 (AID 2283600)
Procedure, shortened: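 Compounds, pinned from DMSO at 217-fold dilution, were left on the cells for 16 h. The viability endpoint was ATP content measured by CellTiter-Glo luminescence, where falling signal reflects cytotoxicity.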

[17] = target: Cellular tumor antigen p53 (Homo sapiens) (UniProt P04637); assay: TOX21_p53_BLA_p4_ratio: Tox21 HCT-116 p53 Agonism Beta-lactamase Assay, Ratio, Phase 4 (AID 2283601)
Procedure, shortened: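 HCT116 cells carrying an inducible beta-lactamase reporter were plated at 4000 cells/well, rested 5 h, then exposed to compounds in DMSO (217-fold dilution) for 16 h at 37C. CCF4-AM substrate was loaded 2 h at room temperature; 460/530 nm emission ratio scored gain-of-signal versus DMSO.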

[18] = Tanguay_ZF_120hpf_MORT_legacy: (Legacy) Oregon State University Tanguay Lab 120 Hour Post-fertilization zebrafish Assay for Mortality (AID 2283633)
Procedure, shortened: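 Brightfield scoring of embryo death (binary) at 24 and 120 hpf; static exposure 6–120 hpf, 28C, sealed and foil-covered. Pronase-dechorionated 5D wild-type larvae, single embryo per well. DMSO 0.64% v/v; trimethyltin chloride 5uM positive control.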

[19] = Tanguay_ZF_120hpf_YSE_legacy: (Legacy) Oregon State University Tanguay Lab 120 Hour Post-fertilization zebrafish Assay for Yolk Sac Edema (AID 2283634)
Procedure, shortened: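 Binary brightfield scoring of yolk sac edema at 120 hpf; DMSO baseline, gain-of-signal fitting. Dechorionated 5D larvae, one per well, static exposure 6–120 hpf, 28C, 0.64% DMSO. Dead embryos not scored.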

Measured: AC50

Sequence of Cellular tumor antigen p53 (Homo sapiens) (P04637 whole entry, looked up): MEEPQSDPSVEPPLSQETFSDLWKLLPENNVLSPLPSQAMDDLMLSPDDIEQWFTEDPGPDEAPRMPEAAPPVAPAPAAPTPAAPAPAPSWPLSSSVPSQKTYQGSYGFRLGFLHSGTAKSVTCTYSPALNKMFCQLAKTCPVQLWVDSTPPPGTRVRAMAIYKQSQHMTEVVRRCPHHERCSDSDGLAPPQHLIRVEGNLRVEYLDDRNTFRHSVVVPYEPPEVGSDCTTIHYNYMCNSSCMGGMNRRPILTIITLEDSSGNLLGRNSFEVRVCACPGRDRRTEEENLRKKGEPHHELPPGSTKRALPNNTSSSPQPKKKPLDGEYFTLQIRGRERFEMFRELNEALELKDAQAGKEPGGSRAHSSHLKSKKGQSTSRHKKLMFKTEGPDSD

c1cc[n+]2c(c1)-c1cccc[n+]1CC2
inactive: [1] | [2] | [3] | [4] | [5] | [6] | [7] | [8] | [9] | [10] | [11] | [12] | [13] | [15] | [16] | [17] | [18] | [19]
active: [14] 20 µM
